In the library only some 1.6% were active in any assay of this set; here they are far more common.
KCNQ2 pot: potentiators of rat KCNQ2 potassium channel; B-score at 10 µM; CHO-K1 KCNQ2, FluxOR thallium flux fluorescence; stronger effect = higher value; AID 2239; O88943; 310,000 tested, 0.54% active;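 active = fluorescence ratio B-score at least 3 SD of library B-scores, with initial fluorescence B-score within 3 of them, cut at about 5.3 in these data; same plate scores as AID 2156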;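 also: B-score of peak minus minimum over baseline fluorescence ratio after K+ and Tl+ stimulus; positive B-score means potentiation of KCNQ2 with more thallium influx and brighter signal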
KCNQ2 block: inhibitors of rat KCNQ2 potassium channel; O88943; CHO-K1 KCNQ2, FluxOR thallium flux, 20 min; stronger effect = lower value; 310,000 tested, 1.1% active; B-score at 10 µM;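 active = fluorescence ratio B-score at most minus 3 library SDs, with starting brightness B-score within 2 library SDs, cut at about -5.5 in these data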
Kir21 confirm: confirmation of mouse Kir2.1 potassium channel inhibitors; 2,300 tested, 41% active; Kir2.1-expressing cells, FluxOR thallium flux fluorescence; stronger effect = lower value; AID 2032; Tl flux remaining, % of negative control (stronger effect = lower value), % at 10 µM; shares compounds with KCNQ2 pot;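 active = Primary-screen hit whose thallium flux fell at least 3 control SD below untreated wells in both duplicates, with normal baseline fluorescence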
Target sequence (P35561 whole entry, looked up): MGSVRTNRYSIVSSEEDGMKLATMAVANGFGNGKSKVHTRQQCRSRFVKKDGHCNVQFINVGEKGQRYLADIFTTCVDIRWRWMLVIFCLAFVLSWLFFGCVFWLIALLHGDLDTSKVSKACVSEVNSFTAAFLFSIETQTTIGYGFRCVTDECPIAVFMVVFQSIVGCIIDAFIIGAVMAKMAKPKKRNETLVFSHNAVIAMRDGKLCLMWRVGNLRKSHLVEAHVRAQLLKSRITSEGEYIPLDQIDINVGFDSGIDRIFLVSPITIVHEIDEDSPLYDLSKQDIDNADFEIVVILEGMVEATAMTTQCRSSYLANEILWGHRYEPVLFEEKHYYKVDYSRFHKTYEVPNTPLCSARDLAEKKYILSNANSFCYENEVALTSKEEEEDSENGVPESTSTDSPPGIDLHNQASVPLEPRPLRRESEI
HEK293 Tl flux: parental HEK293 activity in Kir2.1 inhibitor counter-screen; parental HEK293 cells, FluxOR thallium flux fluorescence; 0% = unstimulated blank wells; 2,300 tested, 19% active; FluxOR signal as % of negative control (100 = no effect), % at 10 µM; shares compounds with KCNQ2 pot; AID 2105;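 active = dye signal at least 3 control SD above or below untreated wells in both duplicates, raw fluorescence within 3, either direction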;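 also: percent is based on the flux ratio of peak minus minimum fluorescence over baseline F0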
CHO-K1 ctr: alters thallium flux in parental CHO-K1 cells, KCNQ2 counter-screen; shares compounds with KCNQ2 pot; FluxOR thallium flux fluorescence; zero = vehicle mean+3SD, 100% = vehicle-minus-blank window; activity increase over 3SD of controls, % at 10 µM; 1,200 tested, 43% active; AID 2282;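 active = signal rise of at least 3 SD above the untreated control mean, in both duplicate wells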;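 also: counter screen of KCNQ2 potentiator hits so any rise reflects channel-independent effects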
KCNQ1 pot spec: tests whether KCNQ2 potentiators also act on human KCNQ1; AID 2283; 1,200 tested, 28% active; activation over 3SD threshold, % at 10 µM; shares compounds with KCNQ2 pot; CHO KCNQ1 stable, FluxOR thallium flux fluorescence; beyond 3SD, as % of vehicle-control signal;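 active = fluorescence ratio rise of at least 3 SD of vehicle wells above their mean, in both replicate wells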
KCNQ2 pot confirm: rat KCNQ2 channel potentiator confirmation; shares compounds with KCNQ2 pot; CHO-KCNQ2 cells, FluxOR thallium flux fluorescence; potentiation, less the hit threshold, % at 10 µM; 1,200 tested, 68% active;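 active = fluorescence ratio rising 3 SD or more over the vehicle control mean in both replicates, plus primary screen hit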;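 also: peak minus minimum thallium fluorescence divided by baseline after K/Tl stimulus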
Kir21 spec: selectivity of KCNQ2 potentiators: effect on mouse Kir2.1 | shares compounds with KCNQ2 pot | HEK293 Kir2.1, FluxOR thallium flux fluorescence | activity over 3SD threshold, % at 10 µM | 1,200 tested, 2% active | AID 2345;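 active = fluorescence ratio rise of at least 3 SD above the vehicle-control mean, seen in both replicates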
KCNQ2 W236L pot: potentiates the retigabine-insensitive rat KCNQ2 W236L mutant channel; AID 2558; CHO KCNQ2-W236L, automated patch clamp current; shares compounds with KCNQ2 pot; 940 tested, 10% active; current increase over 3SD of negative controls (%), stronger effect = higher value, % at 25 µM;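 active = current increase at least 3 SD of the untreated controls above them in both duplicate recordings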
Each line names hits and unclear results; the compound was inactive in the other large screens (follow-up assays come after a bar, where shown).

C=C(C)CNC(=S)N1CCN(C(c2ccccc2)c2ccccc2)CC1	none (no result: KCNQ2 pot)
Cc1cccc2cc(CN(CCN(C)C)C(=S)Nc3ccccc3)c(=O)[nH]c12	none (no result: KCNQ2 pot)
CCCCn1c(C(C)NC(=O)CC)nc2ccccc21 (configuration not stated)	none
COc1cccc(C(C(=O)NC(C)(C)C)N(Cc2ccc(F)cc2)C(=O)CCC(=O)Nc2cc(C)on2)c1OC (configuration not stated)	none (no result: KCNQ2 pot)
CNC(=O)N(O)C1N(/N=C/c2cc(Br)ccc2O)C(=S)SC1(C)C (configuration not stated)	none (no result: KCNQ2 pot)
COc1ccc(OC)c2sc(N(CCCN(C)C)C(=O)CCS(=O)(=O)c3ccccc3)nc12	KCNQ2 pot 9.9 | CHO-K1 ctr inactive | KCNQ1 pot spec 68 | KCNQ2 pot confirm inactive | Kir21 spec inactive
COc1cc(NC(=O)NNC(=O)c2cc3occc3n2C)cc(OC)c1OC	none (no result: KCNQ2 pot)
CC1CCC(C(C)C)C(OC(=O)CSc2nccc(=O)[nH]2)C1 (configuration not stated)	none (no result: KCNQ2 pot)
CN(C)/C=C(\C#N)C(=O)c1cccc(Oc2ccc(Br)cc2)c1	none (no result: KCNQ2 pot)
Cc1ccc([N+](=O)[O-])cc1NC(=O)CCCOc1ccccc1	none (no result: KCNQ2 pot)
CN(CC(=O)Nc1c(Cl)cccc1Cl)C(=O)c1cc(S(=O)(=O)N(C)C)ccc1N1CCCC1	none
CC1=NN(C(=O)c2ccccc2)C(O)(c2ccc(Br)cc2)C1 (configuration not stated)	none
CC(NC(=O)CC1CCCCC1)c1ccccc1 (configuration not stated)	KCNQ2 pot 5.3 | Kir21 confirm inactive | HEK293 Tl flux inactive | CHO-K1 ctr inactive | KCNQ1 pot spec inactive | KCNQ2 pot confirm 7.1 | Kir21 spec inactive | KCNQ2 W236L pot inactive
Cc1oc2c(c1C(=O)O)C(=O)c1ccccc1C2=O	none
O=C(CC1(c2ccc(Cl)cc2)C2CC3CC(C2)CC1C3)NCCO (configuration not stated)	KCNQ2 pot 5.37 | Kir21 confirm inactive | HEK293 Tl flux inactive | CHO-K1 ctr 48.4 | KCNQ1 pot spec 72.5 | KCNQ2 pot confirm 13.6 | Kir21 spec inactive | KCNQ2 W236L pot inactive
CCCCOC(=O)Cn1c(=O)n(CC(=O)OCCCC)c2ccccc21	none (no result: KCNQ2 pot) | Kir21 confirm inactive | HEK293 Tl flux inactive
CCOc1ccccc1NC(=O)NC(C)c1ccc2c(c1)OCO2 (configuration not stated)	KCNQ2 pot 5.8 | Kir21 confirm inactive | HEK293 Tl flux inactive | CHO-K1 ctr 4.2 | KCNQ1 pot spec 73 | KCNQ2 pot confirm 25 | Kir21 spec inactive | KCNQ2 W236L pot inactive
Cc1ccc(SCc2cc(-c3ccc(Cl)cc3)on2)cc1	none (no result: KCNQ2 pot)
CCc1nc(SCC(=O)N2CCCCC2)c2c(=O)n(C)c(=O)n(C)c2n1	KCNQ2 pot 9.12 | Kir21 confirm inactive | HEK293 Tl flux inactive | CHO-K1 ctr inactive | KCNQ1 pot spec inactive | KCNQ2 pot confirm 41.9 | Kir21 spec inactive | KCNQ2 W236L pot inactive
O=C(c1cn(-c2ccccc2)nc1-c1ccccc1)n1nnc2ccccc21	none (no result: KCNQ2 pot)
O=c1c2ccccc2c(C=NC2CCS(=O)(=O)C2)c(O)n1-c1ccccc1 (configuration not stated)	none
CCOC(=O)CSc1nnc(CNC(=O)c2ccc([N+](=O)[O-])cc2)n1C	none (no result: KCNQ2 pot)
O=S(=O)(Nc1cccc(CCc2ccccn2)c1)c1ccc(Cl)cc1	none (no result: KCNQ2 pot) | Kir21 confirm inactive | HEK293 Tl flux inactive
CCCCCCCCCCOC(=O)Cn1c(COc2ccccc2)[n+](C)c2ccccc21	none (no result: KCNQ2 pot) | Kir21 confirm inactive | HEK293 Tl flux inactive
CC(C)n1cc(CN2CCC(Oc3ccc(C(=O)N4CCCC4)cc3)CC2)cn1	none (no result: KCNQ2 pot)
c1ccc(CCNc2ccnc3cc4ccccc4cc23)cc1	none | Kir21 confirm inactive | HEK293 Tl flux inactive
S=C(NCc1ccc2c(c1)OCO2)NC1CCN(Cc2ccccc2)CC1	none | Kir21 confirm 39.5% | HEK293 Tl flux 125.5%
COc1cc(/C=C(\NC(=O)c2ccccc2)C(=O)NC(C(=O)O)c2ccccc2)cc(OC)c1OC (configuration not stated)	none (no result: KCNQ2 pot)
Cc1ccc(C2C(/C=C3/SC(=S)NC3=O)=C(c3cccs3)Oc3ccccc32)cc1 (configuration not stated)	KCNQ2 pot 5.81 | Kir21 confirm inactive | HEK293 Tl flux inactive | CHO-K1 ctr inactive | KCNQ1 pot spec inactive | KCNQ2 pot confirm inactive | Kir21 spec inactive
COCCOCCn1c(/C=C/c2ccccc2)nc2ccccc21	none (no result: KCNQ2 pot)
COc1ccc(OCC(=O)Nn2c(-c3cccc(OC)c3)nc3ccccc3c2=O)cc1	none (no result: KCNQ2 pot)
O=c1[nH]c(COc2ccccc2)nc2ccccc12	none (no result: KCNQ2 pot)
Cc1ccc(OCc2cc(C(=O)NC3CCc4ccccc43)no2)cn1 (configuration not stated)	none
Cc1ccc(Cl)c(OCC(=O)NCC(c2cccs2)N2CCOCC2)c1 (configuration not stated)	none (no result: KCNQ2 pot) | Kir21 confirm 64.5% | HEK293 Tl flux inactive
CCCc1nc(SCC(=O)N2CCC(C)CC2)c2c(=O)n(C)c(=O)n(C)c2n1	KCNQ2 pot 24.9 | Kir21 confirm inactive | HEK293 Tl flux inactive | CHO-K1 ctr inactive | KCNQ1 pot spec inactive | KCNQ2 pot confirm 141.2 | Kir21 spec inactive | KCNQ2 W236L pot inactive
CC(C)(C)c1cc(Cl)ccc1OCCOCCN1CCCC1	none (no result: KCNQ2 pot) | Kir21 confirm 39.0% | HEK293 Tl flux inactive
N#Cc1c(OCC(=O)c2ccccc2)nc2c(c1-c1ccco1)CCc1ccccc1-2	KCNQ2 pot 20 | Kir21 confirm inactive | HEK293 Tl flux 145% | CHO-K1 ctr 2.2 | KCNQ1 pot spec inactive | KCNQ2 pot confirm 42 | Kir21 spec inactive | KCNQ2 W236L pot inactive
FC(F)(F)c1cccnc1Oc1ccc(C2=NCCS2)cc1	KCNQ2 pot 5.4 | Kir21 confirm inactive | HEK293 Tl flux inactive | CHO-K1 ctr inactive | KCNQ1 pot spec 30 | KCNQ2 pot confirm 13 | Kir21 spec inactive | KCNQ2 W236L pot inactive
CCC[C@@H](CN[C@@H](CNC)C(C)C)NCCCCc1ccccc1	none (no result: KCNQ2 pot)
O=C(NC(=S)Nc1ccc(N2CCCCC2)cc1)c1ccco1	KCNQ2 pot 8.5 | Kir21 confirm inactive | HEK293 Tl flux inactive | CHO-K1 ctr 99 | KCNQ1 pot spec 4.1 | KCNQ2 pot confirm 40 | Kir21 spec inactive | KCNQ2 W236L pot inactive
Cc1ccc(N2C(=O)[C@@H]3C(C(=O)CCN4C(=O)c5ccccc5C4=O)=NN[C@@H]3C2=O)cc1	none (no result: KCNQ2 pot)
CC(C)N(C)S(=O)(=O)c1ccc(Cl)c(C(=O)O)c1	none (no result: KCNQ2 pot)
COc1ccc(C2c3ccc4ccccc4c3Oc3ncn(CCCN(C)C)c(=N)c32)cc1 (configuration not stated)	KCNQ2 block -6.14 | Kir21 confirm 36.5% | HEK293 Tl flux inactive
CCCOCc1ccc(O)c2ncccc12	none
O=C(O)CCc1ccc(-c2ccc(F)cc2)n1CC(=O)O	none (no result: KCNQ2 pot)
CCOc1ccc(N(C(=O)CNS(=O)(=O)c2ccccc2)C(CC)C(=O)NCc2ccco2)cc1 (configuration not stated)	none
